Records with an inconclusive call do not appear. The source made the active and inactive calls. Calls come from the whole dose curve; as a rule, active = well fitted inhibition curve with a large enough effect; inconclusive = small, poorly fitted or top-dose-only effect; inactive = flat fitted curve, though single readings scatter.
Columns and labels:
Assay in all cases: qHTS profiling for inhibitors of Plasmodium falciparum proliferation (AID 504749); note: nearly all actives have a fitted effect of over 60% in size
Conditions in all cases: P. falciparum in erythrocytes, SYBR Green DNA, 72 h; series mostly up to 12.8 µM
CP252 = tested on: CP252
Outline: (§1)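 In a 72 h erythrocytic culture (37 C, humidified, 5% CO2) at 2.5% hematocrit and 0.3% starting parasitemia, compounds were tested; SYBR Green I in detergent lysis buffer stained parasite DNA overnight.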

CP256 = tested on: CP256
Outline: as §1

CP260 = tested on: CP260
Outline: as §1

CP262 = tested on: CP262
Outline: as §1

CP265 = tested on: CP265
Outline: as §1

CP266 = tested on: CP266
Outline: as §1

CP268 = tested on: CP268
Outline: as §1

CP269 = tested on: CP269
Outline: as §1

CP286 = tested on: CP286
Outline: as §1

CP291 = tested on: CP291
Outline: as §1

CP297 = tested on: CP297
Outline: as §1

CP305 = tested on: CP305
Outline: as §1

CP315 = tested on: CP315
Outline: as §1

CP325 = tested on: CP325
Outline: as §1

CP329 = tested on: CP329
Outline: as §1

CP335 = tested on: CP335
Outline: as §1

DFO2036 = tested on: DFO2036
Outline: as §1

DIV14 = tested on: DIV14
Outline: as §1

DIV17 = tested on: DIV17
Outline: as §1

DIV30 = tested on: DIV30
Outline: as §1

Dd2 = tested on: Dd2
Outline: as §1

ECU = tested on: ECU
Outline: as §1

FAB9 = tested on: FAB9
Outline: as §1

GB4 = tested on: GB4
Outline: as §1

HB3 = tested on: HB3
Outline: as §1

ICS = tested on: ICS
Outline: as §1

JCK = tested on: JCK
Outline: as §1

N140 = tested on: N140
Outline: as §1

P93_24 = tested on: P93_24
Outline: as §1

P94_40 = tested on: P94_40
Outline: as §1

PAD = tested on: PAD
Outline: as §1

PC15 = tested on: PC15
Outline: as §1

PC26 = tested on: PC26
Outline: as §1

PC49 = tested on: PC49
Outline: as §1

SC27B = tested on: SC27B
Outline: as §1

TAB109 = tested on: TAB109
Outline: as §1

TAB113 = tested on: TAB113
Outline: as §1

TAB165 = tested on: TAB165
Outline: as §1

W2 = tested on: W2
Outline: as §1

Measured: Potency

O=C(O)[C@@H]1CCCN1
inactive: all assays above

Reference: PubChem BioAssay (NCATS)
